Measurements reported in PubChem BioAssay AID1159580 (chemical genetic matrix, 2015).
The whole screen tested about 5,500 compounds, of which about 2,000 (36%) were called active. Roughly 18% stayed inconclusive and do not appear here. Cut-off read from the data, not from the text of the source: active = normalized growth mostly below about 0.91 (no sharp cut-off); inconclusive = no clear call, values can overlap the other calls; inactive = mostly above about 0.92. Some of the results follow.

Test: chemical genetic growth profiling, strain panel (AID 1159580);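 note: tested at 20 µM; growth read once vehicle control cultures reached saturation at 30 °C; 1 = growth at the plate median or of vehicle wells; lower values mean less growth of the strain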
Conditions: growth OD

Measured: normalized growth

Nc1c2c(nc3ccccc13)CCCC2O (stereo not drawn)
inactive: S. cerevisiae deletion strains, locus YJR066W, strain TOR1, stronger effect = lower value 0.916 | S. cerevisiae deletion strains, locus YJR075W, strain HOC1, stronger effect = lower value 0.987 | S. cerevisiae deletion strains, locus YKL009W, strain mrt4, stronger effect = lower value 0.976 | S. cerevisiae deletion strains, locus YKL068W, stronger effect = lower value 0.987 | S. cerevisiae deletion strains, locus YKL085W, strain MDH1 (second series), stronger effect = lower value 0.991 | S. cerevisiae deletion strains, locus YKL085W, strain MDH1, stronger effect = lower value 0.991 | S. cerevisiae deletion strains, locus YKL160W, strain elf1, stronger effect = lower value 1.01 | S. cerevisiae deletion strains, locus YKL190W, strain CNB1, stronger effect = lower value 1.01 | S. cerevisiae deletion strains, locus YKR001C, strain vps1, stronger effect = lower value 0.989 | S. cerevisiae deletion strains, locus YKR026C, strain gcn3, stronger effect = lower value 1.01 | S. cerevisiae deletion strains, locus YKR091W, strain srl3, stronger effect = lower value 0.998 | S. cerevisiae deletion strains, locus YLL001W, strain dnm1, stronger effect = lower value 0.983 | S. cerevisiae deletion strains, locus YLL026W, stronger effect = lower value 0.996 | S. cerevisiae deletion strains, locus YLL041C, strain sdh2, stronger effect = lower value 1.02 | S. cerevisiae deletion strains, locus YLR027C, strain aat2, stronger effect = lower value 1.01 | S. cerevisiae deletion strains, locus YLR039C, strain RIC1, stronger effect = lower value 1.01 | S. cerevisiae deletion strains, locus YLR058C, strain SHM2, stronger effect = lower value 1.01 | S. cerevisiae deletion strains, locus YLR102C, strain apc9, stronger effect = lower value 0.984 | S. cerevisiae deletion strains, locus YLR113W, strain HOG1, stronger effect = lower value 1.03 | S. cerevisiae deletion strains, locus YLR221C, strain rsa3, stronger effect = lower value 1.02 | S. cerevisiae deletion strains, locus YLR258W, strain gsy2, stronger effect = lower value 0.996 | S. cerevisiae deletion strains, locus YLR262C, strain YPT6 (second series), stronger effect = lower value 1.01 | S. cerevisiae deletion strains, locus YLR262C, strain YPT6, stronger effect = lower value 0.963 | S. cerevisiae deletion strains, locus YLR268W, strain sec22, stronger effect = lower value 0.966 | S. cerevisiae deletion strains, locus YLR320W, strain mms22, stronger effect = lower value 1.01 | S. cerevisiae deletion strains, locus YLR330W, strain CHS5, stronger effect = lower value 0.989 | S. cerevisiae deletion strains, locus YLR342W, strain FKS1 (second series), stronger effect = lower value 1.01 | S. cerevisiae deletion strains, locus YLR342W, strain FKS1, stronger effect = lower value 1.01 | S. cerevisiae deletion strains, locus YLR357W, strain rsc2, stronger effect = lower value 0.975 | S. cerevisiae deletion strains, locus YLR370C, strain arc18, stronger effect = lower value 1 | S. cerevisiae deletion strains, locus YLR371W, strain rom2, stronger effect = lower value 0.98 | S. cerevisiae deletion strains, locus YLR384C, strain iki3, stronger effect = lower value 1 | S. cerevisiae deletion strains, locus YLR418C, strain cdc73, stronger effect = lower value 1.02 | S. cerevisiae deletion strains, locus YML016C, strain PPZ1, stronger effect = lower value 1.01 | S. cerevisiae deletion strains, locus YML032C, strain rad52, stronger effect = lower value 0.99 | S. cerevisiae deletion strains, locus YML120C, strain ndi1, stronger effect = lower value 1.03 | S. cerevisiae deletion strains, locus YML124C, strain tub3, stronger effect = lower value 0.998 | S. cerevisiae deletion strains, locus YMR058W, strain fet3, stronger effect = lower value 1.02 | S. cerevisiae deletion strains, locus YMR078C, strain ctf18, stronger effect = lower value 0.993 | S. cerevisiae deletion strains, locus YMR125W, strain sto1, stronger effect = lower value 0.997 | S. cerevisiae deletion strains, locus YMR129W, stronger effect = lower value 0.999 | S. cerevisiae deletion strains, locus YMR205C, strain PFK2, stronger effect = lower value 0.996 | S. cerevisiae deletion strains, locus YMR223W, strain ubp8, stronger effect = lower value 0.987 | S. cerevisiae deletion strains, locus YMR231W, strain pep5, stronger effect = lower value 0.999 | S. cerevisiae deletion strains, locus YMR307W, strain GAS1, stronger effect = lower value 1.08 | S. cerevisiae deletion strains, locus YNL067W, strain RPL9B, stronger effect = lower value 1.01 | S. cerevisiae deletion strains, locus YNL071W, strain lat1, stronger effect = lower value 1.01 | S. cerevisiae deletion strains, locus YNL128W, strain TEP1, stronger effect = lower value 1.02 | S. cerevisiae deletion strains, locus YNL175C, strain NOP13, stronger effect = lower value 1 | S. cerevisiae deletion strains, locus YNL183C, strain NPR1, stronger effect = lower value 0.912 | S. cerevisiae deletion strains, locus YNL197C, strain WHI3, stronger effect = lower value 0.968 | S. cerevisiae deletion strains, locus YNL209W, strain ssb2, stronger effect = lower value 1.01 | S. cerevisiae deletion strains, locus YNL224C, strain SQS1, stronger effect = lower value 1 | S. cerevisiae deletion strains, locus YNL233W, strain BNI4, stronger effect = lower value 1.03 | S. cerevisiae deletion strains, locus YNL248C, strain rpa49, stronger effect = lower value 0.992 | S. cerevisiae deletion strains, locus YNL250W, strain rad50, stronger effect = lower value 1.01 | S. cerevisiae deletion strains, locus YNL271C, strain bni1, stronger effect = lower value 0.981 | S. cerevisiae deletion strains, locus YNL298W, strain CLA4, stronger effect = lower value 0.988 | S. cerevisiae deletion strains, locus YNL307C, strain MCK1, stronger effect = lower value 0.993 | S. cerevisiae deletion strains, locus YNL322C, strain KRE1 (second series), stronger effect = lower value 1.01 | S. cerevisiae deletion strains, locus YNR049C, strain mso1, stronger effect = lower value 1.01 | S. cerevisiae deletion strains, locus YNR052C, strain pop2, stronger effect = lower value 0.966 | S. cerevisiae deletion strains, locus YOL006C, strain TOP1, stronger effect = lower value 1.13 | S. cerevisiae deletion strains, locus YOL012C, strain htz1 0.815 | S. cerevisiae deletion strains, locus YOL147C, strain pex11, stronger effect = lower value 0.999 | S. cerevisiae deletion strains, locus YOR001W, strain rrp6, stronger effect = lower value 1.03 | S. cerevisiae deletion strains, locus YOR061W, strain CKA2, stronger effect = lower value 1.01 | S. cerevisiae deletion strains, locus YOR069W, strain VPS5, stronger effect = lower value 1 | S. cerevisiae deletion strains, locus YOR070C, strain gyp1, stronger effect = lower value 1.01 | S. cerevisiae deletion strains, locus YOR080W, strain dia2, stronger effect = lower value 0.996 | S. cerevisiae deletion strains, locus YOR083W, strain WHI5 (second series), stronger effect = lower value 0.986 | S. cerevisiae deletion strains, locus YOR083W, strain WHI5, stronger effect = lower value 1.01 | S. cerevisiae deletion strains, locus YOR106W, strain vam3, stronger effect = lower value 1 | S. cerevisiae deletion strains, locus YOR136W, strain idh2, stronger effect = lower value 0.997 | S. cerevisiae deletion strains, locus YOR144C, strain elg1, stronger effect = lower value 0.999 | S. cerevisiae deletion strains, locus YOR184W, strain ser1, stronger effect = lower value 0.988 | S. cerevisiae deletion strains, locus YOR231W, strain MKK1, stronger effect = lower value 0.977 | S. cerevisiae deletion strains, locus YOR265W, strain rbl2, stronger effect = lower value 1 | S. cerevisiae deletion strains, locus YOR270C, strain vph1, stronger effect = lower value 1.02 | S. cerevisiae deletion strains, locus YOR290C, strain snf2, stronger effect = lower value 0.974 | S. cerevisiae deletion strains, locus YOR316C, strain cot1, stronger effect = lower value 0.977 | S. cerevisiae deletion strains, locus YPL051W, strain arl3, stronger effect = lower value 1.01 | S. cerevisiae deletion strains, locus YPL055C, strain LGE1, stronger effect = lower value 1.06 | S. cerevisiae deletion strains, locus YPL078C, strain atp4, stronger effect = lower value 1.01 | S. cerevisiae deletion strains, locus YPL106C, strain sse1, stronger effect = lower value 1.01 | S. cerevisiae deletion strains, locus YPL240C, strain hsp82, stronger effect = lower value 1.01 | S. cerevisiae deletion strains, locus YPL256C, strain CLN2, stronger effect = lower value 0.962 | S. cerevisiae deletion strains, locus YPR119W, strain clb2, stronger effect = lower value 0.976 | S. cerevisiae deletion strains, locus YPR141C, strain kar3, stronger effect = lower value 0.982 | S. cerevisiae deletion strains, locus YPR163C, strain tif3, stronger effect = lower value 0.973 | S. cerevisiae deletion strains, locus YPR167C, strain met16, stronger effect = lower value 0.984 | S. cerevisiae deletion strains, strain wtn01, stronger effect = lower value 0.993 | S. cerevisiae strains, strain wild type, stronger effect = lower value 1.02
